The source made the active and inactive calls.

This is an account of results in PubChem BioAssay.

Experiment [1] in a line: optical density shifts of acrAB sulA E. coli – strain DRC41, OD650, 48 h, E. coli filamentation inducer project, primary screen (AID 1152).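 Also: E. coli MC1000 strain DRC41 lacking acrAB efflux pump and sulA.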 The conditions noted are these: higher = more signal, called active from +8 up or from −8 down.
The nature of experiment [2]: probe aLefty1 binding on compound microarray – biochemical, small-molecule microarray, 635/667 nm fluorescence, primary screen (AID 1153).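 Also: score merges spot fluorescence with signal-to-noise ratio from the scanned slide images.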 The conditions noted are these: higher = more signal.
The nature of experiment [3]: plasmodial surface anion channel blockers, osmotic lysis – cell-based, P. falciparum Indochina, OD700, 1 h, primary screen (AID 1154). As to conditions: P. falciparum Indochina infected RBC osmotic lysis, higher = more signal, called active from +8 up or from −8 down.
Experiment [4] is described as follows: plasmodial surface anion channel blockers, osmotic lysis – cell-based, P. falciparum Indochina, OD700, 2 h, primary screen (AID 1155).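 Also: lysis reports solute entry through the parasite surface anion channel PSAC.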 As to conditions: P. falciparum Indochina infected erythrocytes, higher = more signal, called active from +8 up or from −8 down.
A short description of experiment [5]: changes in parasitized red cell lysis, either direction – P. falciparum Indochina, OD700, 3 h, PSAC antagonist project, primary screen (AID 1156). As to conditions: P. falciparum-infected erythrocytes, osmotic lysis, higher = more signal, called active from +8 up or from −8 down.
The nature of experiment [6]: plasmodial surface anion channel blockers, osmotic lysis – cell-based, P. falciparum Indochina, OD700, 18 h, primary screen (AID 1157). As to conditions: P. falciparum Indochina infected erythrocytes, osmotic lysis OD700, 18 h; higher = more signal, called active from +8 up or from −8 down.
Experiment [7] can be described thus: S6 kinase pathway phospho-S6 level changes – cell-based, A549, cytoblot, luminescence, serum-stimulated, primary screen (AID 1158).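 Also: serum-stimulated A549 lung adenocarcinoma cells; signal is phosphorylated S6 detected by cytoblot immunostaining with HRP secondary.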 The conditions noted are these: 5 h, higher = more signal.
In experiment [8] the target is NADPH oxidase 2 (Homo sapiens) (UniProt P04839). Kind of experiment: compounds shifting NOX2 Amplex Red fluorescence – cell-based, HEK293-NOX2, PMA-stimulated, NOX inhibitor project, primary screen (AID 1159). Also: test concentration not given here. As to conditions: 45 min, higher = more signal, called active from +8 up or from −8 down.
Sequence of NADPH oxidase 2 (Homo sapiens) (P04839 whole entry, looked up): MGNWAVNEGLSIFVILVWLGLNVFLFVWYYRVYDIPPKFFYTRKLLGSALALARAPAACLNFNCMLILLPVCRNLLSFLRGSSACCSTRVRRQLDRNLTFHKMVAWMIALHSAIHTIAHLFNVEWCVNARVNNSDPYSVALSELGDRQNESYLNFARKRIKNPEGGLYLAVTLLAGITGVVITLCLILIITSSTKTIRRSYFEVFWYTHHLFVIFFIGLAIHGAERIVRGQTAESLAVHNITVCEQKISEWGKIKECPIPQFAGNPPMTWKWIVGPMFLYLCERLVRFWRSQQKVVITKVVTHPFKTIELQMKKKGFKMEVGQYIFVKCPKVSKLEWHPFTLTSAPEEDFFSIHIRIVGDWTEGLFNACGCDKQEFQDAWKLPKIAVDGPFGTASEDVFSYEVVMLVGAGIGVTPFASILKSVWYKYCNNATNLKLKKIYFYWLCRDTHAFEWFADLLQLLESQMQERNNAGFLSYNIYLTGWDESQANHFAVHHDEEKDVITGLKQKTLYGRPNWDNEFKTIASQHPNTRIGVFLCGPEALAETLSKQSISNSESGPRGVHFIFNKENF
In experiment [9] the target is NADPH oxidase 4 (Homo sapiens) (UniProt Q9NPH5). The experiment can be described thus: compounds shifting NOX4 Amplex Red fluorescence – cell-based, HEK293-NOX4, tetracycline-induced, NOX inhibitor project, primary screen (AID 1160). As to conditions: HEK293-NOX4, Amplex Red H2O2 fluorescence, 45 min; higher = more signal, called active from +8 up or from −8 down.
Sequence of NADPH oxidase 4 (Homo sapiens) (Q9NPH5 whole entry, looked up): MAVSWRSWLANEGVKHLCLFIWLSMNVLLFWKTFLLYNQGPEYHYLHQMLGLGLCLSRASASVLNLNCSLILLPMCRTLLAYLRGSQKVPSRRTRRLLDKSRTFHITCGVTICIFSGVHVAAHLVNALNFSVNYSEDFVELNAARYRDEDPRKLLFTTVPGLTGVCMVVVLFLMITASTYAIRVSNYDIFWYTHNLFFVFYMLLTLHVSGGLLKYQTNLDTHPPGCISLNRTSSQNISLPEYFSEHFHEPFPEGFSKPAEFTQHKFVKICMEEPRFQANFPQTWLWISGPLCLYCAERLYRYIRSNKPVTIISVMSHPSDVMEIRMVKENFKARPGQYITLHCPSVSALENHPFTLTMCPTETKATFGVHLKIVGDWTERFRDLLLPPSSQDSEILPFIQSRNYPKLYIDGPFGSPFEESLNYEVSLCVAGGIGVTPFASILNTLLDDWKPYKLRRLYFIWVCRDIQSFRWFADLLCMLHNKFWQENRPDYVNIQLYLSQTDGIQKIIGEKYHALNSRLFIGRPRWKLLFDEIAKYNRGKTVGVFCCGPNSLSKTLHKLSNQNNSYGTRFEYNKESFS
Experiment [10] concerns the target NADPH oxidase 5 (Homo sapiens) (UniProt Q96PH1). Kind of experiment: compounds shifting NOX5 Amplex Red fluorescence – cell-based, HEK293-NOX5, NOX inhibitor project, primary screen (AID 1161). The conditions noted are these: HEK293-NOX5, ionomycin, 45 min, higher = more signal.

Sequence of NADPH oxidase 5 (Homo sapiens) (Q96PH1 whole entry, looked up): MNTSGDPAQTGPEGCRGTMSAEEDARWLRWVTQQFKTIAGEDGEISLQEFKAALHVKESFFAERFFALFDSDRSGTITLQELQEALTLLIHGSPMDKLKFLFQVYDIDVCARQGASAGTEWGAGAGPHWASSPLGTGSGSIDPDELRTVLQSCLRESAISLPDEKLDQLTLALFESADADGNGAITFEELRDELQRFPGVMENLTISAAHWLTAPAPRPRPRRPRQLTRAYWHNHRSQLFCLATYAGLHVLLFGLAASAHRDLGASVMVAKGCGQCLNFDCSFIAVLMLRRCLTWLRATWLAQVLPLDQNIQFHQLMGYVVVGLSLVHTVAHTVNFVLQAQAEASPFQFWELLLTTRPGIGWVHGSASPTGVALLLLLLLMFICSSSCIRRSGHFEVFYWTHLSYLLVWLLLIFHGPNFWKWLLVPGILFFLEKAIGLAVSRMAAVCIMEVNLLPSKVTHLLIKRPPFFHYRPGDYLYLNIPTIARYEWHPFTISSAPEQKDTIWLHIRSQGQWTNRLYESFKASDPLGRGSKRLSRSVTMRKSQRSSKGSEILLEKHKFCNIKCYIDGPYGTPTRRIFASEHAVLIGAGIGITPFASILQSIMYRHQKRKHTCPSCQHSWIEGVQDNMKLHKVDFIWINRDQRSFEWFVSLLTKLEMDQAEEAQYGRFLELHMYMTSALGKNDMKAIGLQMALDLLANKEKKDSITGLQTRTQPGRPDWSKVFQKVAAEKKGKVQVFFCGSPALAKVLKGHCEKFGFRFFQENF

As for `O=C1O[C@H](c2ccccc2)[C@H](c2ccccc2)N2[C@H]1[C@@H](C(=O)Nc1nc3ccccc3s1)[C@]1(C(=O)Nc3ccc(C#CCCO)cc31)[C@H]2c1ccc(OCCO)cc1`, the z-score in experiment [1] was -0.448 (inactive); in experiment [3] it was 3.09 (inactive); in experiment [4], 2.02 (inactive); in [5] it was 0.97 (inactive); in experiment [6] it was 2 (inactive); in experiment [7], -0.472. The z-score in [8] was 1.18 (inactive); in experiment [9] it was 0.111 (inactive); in experiment [10], 0.278. This compound registered a composite z-score in experiment [2] of 1.34.

For the compound `C=C(COC)/C(=C/C[C@@H](OC(C)=O)c1ccc(CO)o1)c1cnc2ccccc2c1`, the z-score in experiment [1] is 0.876 (inactive); in experiment [3], 4.44 (inactive); in experiment [4], 0.759 (inactive); in experiment [5], 1.56 (inactive); in [6] it was 0.307 (inactive); in experiment [7], 0.0933. Besides, the z-score is 0.299 (inactive) in experiment [8], -2.98 (inactive) in experiment [9] and -1.25 in experiment [10]. Moreover, the composite z-score in experiment [2] stood at 0.233.

Consider `CN(C)CCCCCCNC(=O)[C@@H]1C[C@@H]2C(=O)N[C@@H](CCCCN)C(=O)N2[C@@H]1c1cccc(OCCO)c1`, for which the z-score was -0.374 (inactive) in [1]; 1.59 (inactive) in experiment [3]; -0.644 (inactive) in experiment [4]; 0.0026 (inactive) in experiment [5]; -2.47 (inactive) in experiment [6]; 1.51 in experiment [7]. Besides, the results for the z-score in [8], in experiment [9] and in experiment [10] were 0.853 (inactive), 0.7 (inactive) and 1.95, respectively. In addition, the composite z-score in experiment [2] was found to be 2.74.

Consider `CC(C)(C)OC(=O)CC[C@]1(C(=O)NCC(O)CO)COC(c2ccc(OCCCO)cc2)=N1` (stereo not given in full), for which the z-score was -0.0886 (inactive) in experiment [1]; 5.77 (inactive) in [3]; 0.645 (inactive) in [4]; 0.639 (inactive) in experiment [5]; 0.619 (inactive) in [6]; 0.0272 in [7]. The z-score in experiment [8] is -2.16 (inactive); in experiment [9], -0.351 (inactive); in experiment [10], -0.519. This compound returned a composite z-score in [2] of 0.149.

`C=CCNC(=O)[C@H]1[C@@H]2C(=O)O[C@@H](c3ccccc3)[C@@H](c3ccccc3)N2[C@@H](c2ccc(O)cc2)[C@]12C(=O)N(C(=O)OCCOC)c1ccc(C#CCNC(N)=O)cc12`: the z-score is -0.929 (inactive) in [1]; 1.78 (inactive) in experiment [3]; 0.441 (inactive) in experiment [4]; -0.627 (inactive) in experiment [5]; 0.0898 (inactive) in experiment [6]; -0.272 in experiment [7]. Besides, the z-score in experiment [8] was 1.28 (inactive); in experiment [9], 0.291 (inactive); in experiment [10] it was 0.383. In experiment [2], this compound yielded a composite z-score of 0.378.

Consider `NC(=O)[C@@H]1[C@H]2C(=O)O[C@H](c3ccccc3)[C@H](c3ccccc3)N2[C@H](c2ccc(O)cc2)[C@@]12C(=O)Nc1ccc(C#CC3(O)CCCCCC3)cc12`, for which the z-score in experiment [1] is -0.723 (inactive); in experiment [3], 2.28 (inactive); in [4], 0.912 (inactive); in experiment [5], 0.904 (inactive); in experiment [6], 0.812 (inactive); in [7], -0.231. The z-score in experiment [8] was 0.834 (inactive); in experiment [9], -0.258 (inactive); in experiment [10] it was -0.125. Also, the composite z-score in experiment [2] was -0.0544.

Consider `CC(C)N1C(=O)[C@@]2(Cc3ccccc31)c1ccccc1C(=O)N(C1CCCCC1)[C@H]2c1ccc(CO)cc1`, for which the z-score was 0.04 (inactive) in experiment [1]; 0.206 (inactive) in [3]; 0.195 (inactive) in experiment [4]; 0.516 (inactive) in [5]; 0.378 (inactive) in experiment [6]; 0.0252 in experiment [7]. The values for the z-score in experiment [8], in experiment [9] and in [10] were 0.111 (inactive), 0.217 (inactive) and -0.638, respectively. In experiment [2], the composite z-score was -0.101.

As to `C=CCOC(=O)[C@@H]1[C@H]2C(=O)O[C@H](c3ccccc3)[C@H](c3ccccc3)N2[C@H](c2ccc(OCCOC(=O)[C@@H]3C[C@@H]4C(=O)N[C@@H](Cc5ccccc5)C(=O)N4[C@@H]3c3ccc(O)cc3)cc2)[C@@]12C(=O)Nc1ccc(I)cc12`, the z-score in experiment [1] was 0.299 (inactive); in experiment [3], 2.33 (inactive); in experiment [4], 1.87 (inactive); in experiment [5], 5.01 (inactive); in [6], 1.14 (inactive); in [7] it was 0.572. Moreover, the z-score in experiment [8] is 0.715 (inactive); in experiment [9], 0.304 (inactive); in experiment [10] it was 0.591. The compound further displayed a composite z-score in experiment [2] of 0.546.

With `[N-]=[N+]=Nc1ccccc1C[C@]1(C(=O)NCC(O)CO)N=C(c2ccc(OCCCO)cc2)O[C@H]1c1ccccc1N=[N+]=[N-]` (stereo not given in full), the z-score in experiment [1] is 0.394 (inactive); in [3], 29.2 (active); in experiment [4], 29 (active); in [5], 0.581 (inactive); in [6], 2.68 (inactive); in experiment [7], 0.0471. Further, the z-score is -2.76 (inactive) in [8], -0.295 (inactive) in [9] and -1.67 in [10]. The composite z-score in experiment [2] was -0.0295.

For the compound `CCCCc1cn(C[C@H](Cc2ccccc2)NC(=O)N[C@H](CO)CCc2oc(C(C)=O)c(C(=O)OC)c2C(=O)OC)nn1`, the z-score in experiment [1] was 0.135 (inactive); in experiment [3], 1.66 (inactive); in experiment [4] it was -0.983 (inactive); in [5] it was 1.21 (inactive); in experiment [6], -0.496 (inactive); in experiment [7], 0.847. The z-score is -4.81 (inactive) in experiment [8], -2.87 (inactive) in experiment [9] and -2.48 in experiment [10]. The compound also showed a composite z-score in experiment [2] of 0.086.

In the case of `O=C(NCC(F)(F)F)[C@@H]1c2ccccc2C(=O)N(C2CCCCC2)[C@H]1c1ccc(CO)cc1`, the z-score was -0.36 (inactive) in [1]; 0.732 (inactive) in experiment [3]; -0.243 (inactive) in [4]; 0.0266 (inactive) in experiment [5]; 0.18 (inactive) in experiment [6]; -0.216 in [7]. In addition, the z-score in [8] is 0.292 (inactive); in experiment [9] it was -0.755 (inactive); in experiment [10] it was 0.211. In [2], the composite z-score is -0.146.

In the case of `CC(C)c1ccc(NN2C(C(O)C(c3ccccc3)c3ccccc3)C=CC3C(=O)N(c4ccccc4)C(=O)C32)cc1` (stereo not given), the z-score in experiment [1] is -1.98 (inactive); in experiment [3], 0.363 (inactive); in experiment [4], 1.32 (inactive); in experiment [5], 0.771 (inactive); in experiment [6] it was 0.948 (inactive); in [7], -0.582. Besides, the z-score is -1 (inactive) in [8], -4.56 (inactive) in [9] and -4.98 in [10]. The composite z-score in experiment [2] is 0.497.

On to `O=C1C2C=CC(C(O)C(c3ccccc3)c3ccccc3)N(n3cnnc3)C2C(=O)N1Cc1ccccc1` (stereo not given), for which the z-score was -1.48 (inactive) in experiment [1]; 2.36 (inactive) in experiment [3]; 1.26 (inactive) in experiment [4]; -0.218 (inactive) in experiment [5]; 0.949 (inactive) in [6]; -0.429 in experiment [7]. Moreover, the z-score in [8] was 0.67 (inactive); in experiment [9] it was -2.83 (inactive); in [10] it was -0.766. For the same compound, the composite z-score in experiment [2] stood at 0.169.
